Experimental data taken from PubChem BioAssay (NCI).
About 83,000 compounds went through this panel and 20% of them were active in at least one assay; those are over-represented in the sample as a whole.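 Negative percent growth values reflect cell death: -40 means 40% of the cells present at the start died, and -100 means all died.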 Unmarked numbers belong to inactive results. The source made the active and inactive calls. The calls were made as follows: active = growth percent below 10; inactive = the rest.

Tests used:
Assay in all cases: NCI-60 one-dose screen, 48 h (100 = growth as untreated, 0 = no growth, -100 = all killed)
Details in all cases: 10 µM unless noted
HCT-15 colon = tested on: HCT-15 colon
HT29 colon = tested on: HT29 colon
SNB-75 CNS = tested on: SNB-75 CNS
SNB-19 CNS = tested on: SNB-19 CNS
U251 CNS = tested on: U251 CNS
PC-3 prostate = tested on: PC-3 prostate
SK-MEL-5 melanoma = tested on: SK-MEL-5 melanoma
UACC-62 melanoma = tested on: UACC-62 melanoma
LOX IMVI melanoma = tested on: LOX IMVI melanoma
SK-MEL-28 melanoma = tested on: SK-MEL-28 melanoma
SK-MEL-2 melanoma = tested on: SK-MEL-2 melanoma
EKVX NSCLC = tested on: EKVX NSCLC
SN12C renal = tested on: SN12C renal
UO-31 renal = tested on: UO-31 renal
TK-10 renal = tested on: TK-10 renal
ACHN renal = tested on: ACHN renal
CAKI-1 renal = tested on: CAKI-1 renal
A498 renal = tested on: A498 renal
CCRF-CEM leukemia = tested on: CCRF-CEM leukemia
MOLT-4 leukemia = tested on: MOLT-4 leukemia

| SMILES | growth (HCT-15 colon) | growth (HT29 colon) | growth (SNB-75 CNS) | growth (SNB-19 CNS) | growth (U251 CNS) | growth (PC-3 prostate) | growth (SK-MEL-5 melanoma) | growth (UACC-62 melanoma) | growth (LOX IMVI melanoma) | growth (SK-MEL-28 melanoma) | growth (SK-MEL-2 melanoma) | growth (EKVX NSCLC) | growth (SN12C renal) | growth (UO-31 renal) | growth (TK-10 renal) | growth (ACHN renal) | growth (CAKI-1 renal) | growth (A498 renal) | growth (CCRF-CEM leukemia) | growth (MOLT-4 leukemia) |
| --- | --- | --- | --- | --- | --- | --- | --- | --- | --- | --- | --- | --- | --- | --- | --- | --- | --- | --- | --- | --- |
| N/C(=N\c1nc2ccccc2s1)NC(=O)Nc1ccccc1F | 25.7% | 5.46% (active) | -0.749% (active) | 28.9% | 11.2% | 33.3% | -0.0152% (active) | 25.3% | 27% | 57.3% | 11% | 37% | 26.4% | 34.3% | 38.4% | 47.8% | 18.6% | 78.4% | 5.96% (active) | 21.1% |
| COc1cc(CNC(=O)C[C@H](C)CCC=C(C)C)ccc1OCc1cn(-c2ccc(Br)cc2)nn1 | 82.4% | 94.4% | 47.3% | 57.7% | 63.4% | 81.4% | 55.7% | 65.1% | 74% | 96.5% | 78% | 79% | 71.6% | 62.9% | 109% | 56.4% | 28.8% | 105% | 61.1% | 70% |
| Clc1ccccc1Nc1nnc(-c2c[nH]c3ccccc23)o1 | 26.1% | 2.07% (active) | 42% | 41% | 7.39% (active) | 32.7% | 9.29% (active) | 15.2% | 15.5% | 59.4% | -2.89% (active) | 18.7% | 26.6% | 33.1% | 69% | 39.9% | 32.7% | 113% | 9.07% (active) | 5.42% (active) |
| O=C1Nc2ccc(F)cc2/C1=C/C(=O)c1cc2ccccc2oc1=O | 62.7% | 115% | 91.1% | 100% | 104% | 93.7% | 102% | 82.2% | 80.4% | 117% | 102% | 90.3% | 104% | 62.1% | 161% | 62.5% | 88.8% | 128% | 39.6% | 65% |
| COc1cccc(/C=C/c2nc3ccccc3c(=O)n2CC(=O)Nc2ccccc2)c1 | 67.8% | 58.5% | -35.9% (active) | 40.4% | 7.15% (active) | 76.1% | 73.6% | 67.2% | 26.8% | 76.5% | 81% | 85.1% | 17.6% | -24.8% (active) | 11.7% | -15.6% (active) | 72.3% | 28% | 90.1% | 94.2% |
| Cc1nc2sccn2c1-c1nnc(SCc2ccccc2)o1 | 89.2% | 85.6% | 106% | 80.6% | 82.8% | 82% | 90% | 80.2% | 92.7% | 94.8% | 87% | 87.5% | 86.6% | 74.2% | 110% | 92.6% | 85.2% | 87.8% | 91.3% | 88.1% |
